The full ranking holds about 25,000 sequences; the median of “ln(normalized median fluorescence intensity)” is about 7.1, and the highest 2% start at about 10. The entries come from a sample that favours the highest values as a whole.
test system: PfSIP2 AP2 domain 1 (GST-tagged); assay: gcPBM binding intensity (ln(normalized median fluorescence intensity)); higher = stronger DNA binding
Procedure, shortened: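 DNA-binding domains from P. falciparum, fused to GST and produced in E. coli, were put on an Agilent 4 × 180k double-stranded probe array for 1 h in 1× PBS holding 1% milk, 0.2 mg/ml BSA, 0.5% salmon testes DNA and 0.03% Triton X-100. Probes were primer-extended, 36 bp long and drawn from intergenic genomic regions, with negative controls included. After Alexa488 anti-GST antibody detection and a 488 nm scan, binding intensity was set as the highest Masliner-normalised natural-log median intensity across replicate spots of either probe orientation.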

| Sequence | gcPBM binding intensity (ln) |
| --- | --- |
| AGTATAAATAAATCATAAACATATATATATATATAT [GTGCAC_negctrl_site356] | 9.25 |
| TAATAAAAAAAGTGCACACACATAATATTTATATAT [CACACA_site7548] | 10.7 |
| ATAATAAAAATAAGAGAATAAAAATGCAATTTAATG [CACACA_negctrl_site878] | 6.81 |
| TATATATATTTAAGGTGTACATAAATAACAAAATAT [XGTACX_site2641] | 7.47 |
| TATATTTATATCATCACACATTTTTTTTTTCTTTTT [CACACA_site6150] | 6.58 |
| TTATGGTGCATGAAATCACACATTGATATATATGCT [CACACA_site5352] | 11.3 |
| TATATTGCAAAAAGTACACACATAAATAAATACATA [CACACA_site6589] | 7.23 |
| TTAAAAATGTGTGTGCGTACATAATATTTCGAAAAA [XGTACX_site8197] | 7.03 |
| CATTTTATTTTCTTTGTGCACAAAAATATTTTTTCT | 8.78 |
| CATTAACATTTTATTACACACAATAATTTATAAGTA [CACACA_site4083] | 7.06 |
| CATAAAAATGAACATACACACATATATTTATTTATA [CACACA_site7222] | 6.85 |
| TTACTATGTAAACACACATGCAATATATGTTAAGCC [TGCATGCA_site253] | 6.91 |
| TACAAAATATATATGACACACATAAAAAAAAGTATA [CACACA_site1373] | 6.96 |
| TAAAGATGAAATATCACACATATATAAATATATAAA [CACACA_site4580] | 6.69 |
| TTTATGCACGCGTGCACACACATATGAAAAAAGGTA [CACACA_site3315] | 10.4 |
| ATGTATTTATTATTTAGTACACATTATTTTCTTATA [XGTACX_site6365] | 7.05 |
| GTTCATTCATTTTAATGTACAAATTTAACTTTTTCT [XGTACX_site680] | 6.91 |
| GTAGTGGTTGAATATACACACATATATAAATAAATA [CACACA_site7282] | 7 |
| GTATATAAATATATATATATATATATATCTATATTT [CACACA_negctrl_site871] | 7.42 |

| Sequence | gcPBM binding intensity (ln) |
| --- | --- |
| ATTTGTTCATTTGGTTGTACATAATTTATTTTTATA [XGTACX_site785] | 7.26 |
| TATATATTAATCAAAGTGCAATAATAAAATAAAAGT [GTGCAC_site9490] | 8.38 |
| AAAAAAAATTATGAAGTGCATTAGTGAATTTGATTG | 9.16 |
| TTGTTCTTTTTTTTTTTATTTTTTAATTTGAAAAGA [CACACA_negctrl_site209] | 7.03 |
| ATGTTATATATGTATTGTACGTATTTTGTATATTAT [XGTACX_site6607] | 7.4 |
| ATAAAAATAAAAAGTGTGCACACAAAAATATATATA [GTGCAC_site9931] | 8.78 |
| AATAAATATCAATACACACACACAAAAGTGAATAAA [CACACA_site3763] | 6.99 |
| ATATAAATACGGTGTGCACACACATAATATATATAT [CACACA_site2271] | 8.98 |
| TTAAATTACTAATGTGCACACATACTAACGTTTAAA [CACACA_site3573] | 9.21 |
| GTTCTAATATATTGCACACGTAAAAATATAGGTAAT [CACACA_site886] | 7.42 |
| AATAGTCGTGTGCATACACACCTTAACTATAATATA [CACACA_site6636] | 7.41 |
| TATACAGATAAATACACACACACATATATATATATA [CACACA_site4845] | 9.39 |
| TTTAAAATACAGAAGGTGCATTTAACATATTTGTAT | 10.6 |
| TATATATATAGAAATGCATGTTAATAAAAGTTATAA [TGCATGCA_site947] | 8.13 |
| TATTTCACTTTTTGTCTGCACTAAAATTTTATGGTA | 7.74 |
| ACATTAAAAAATTGTTTGCACTATATAAAATATTAA [GTGCAC_site9728] | 8.2 |
| ATATTATATTGGATGTTGCACTTAACAAAAGGATAT [GTGCAC_site9478] | 8.76 |
| TTTTTCTCTTTAAGGTGTACAATAATACAGTAACCA [XGTACX_site300] | 7.44 |
| CAAAATTAATAAGTCACACACACATCTATAATATAT [CACACA_site6519] | 6.78 |

| Sequence | gcPBM binding intensity (ln) |
| --- | --- |
| TATTTTATATGATAGGTGCATTTTTTTTTTTTTTTT [GTGCAC_site9757] | 10.8 |
| TATGTATTAATGAGAACATGCAAAATAATAAACAAT [TGCATGCA_site362] | 7.24 |
| CGTTATATAATAAAGGTGCATAGATATATCATTATA [GTGCAC_site9774] | 10.5 |
| GCACCCTGTATGAATGCACACATTCATAGAATTGCT [CACACA_site5475] | 8.46 |
| ATATATTGCACTTTTTGTACATAATGAAAAATTTTT [XGTACX_site8223] | 8.1 |
| TATTTATATGTATATACATGCACATATATATGAAAC [TGCATGCA_site1005] | 7.7 |
| TTTTATTCCTTCTTTGCACACGTTTAAAAATATATA [CACACA_site2899] | 8.04 |
| AAAATGTATATTGGCGCATGTAAACAAATACTATAC [TGCATGCA_site385] | 7.13 |
| ATTTTTTTTTTTTTTTTTTTTGCACCATAAAATAAT [CACACA_negctrl_site1324] | 11.3 |
| TTTATTTGTTCATGCGTGCACTTGATAACAATGTAC [GTGCAC_site9561] | 9.9 |
| CCTTAAAATAAGATATGTACGCAAAGGAAAACAAAG [XGTACX_site6057] | 7.62 |
| TCTTTTCTCGGAAGGGTGCAAGGAATTAATGAAATA [GTGCAC_site9706] | 11.1 |
| AAAGGTTCACATTATATAGTTATGTAATATATATGT [CACACA_negctrl_site542] | 6.84 |
| TTTTTTAGATTACATAAATATAAATATAAATATATA [GTGCAC_negctrl_site459] | 6.68 |
| TCCCCTTAATTTAAAACACACAAACAAATAAGTTAG [CACACA_site5973] | 6.91 |
| AATTTTGTATAGGTATCACACATGAAATATATTATT [CACACA_site5526] | 6.98 |
| AGGATATAAAGTTGTGCATGTCAAGTGCACCGTATT [TGCATGCA_site451] | 12.2 |
| GACTACACACAAGGGTGTACATATATATTATATATA [XGTACX_site2247] | 7.31 |
| AATAATAAAGTGAACACACACATATAATATATATAT [CACACA_site4143] | 8.41 |

Reference: the supplement of paper PMC11417369
